# Measles CPE = compounds protecting cells from measles virus cytopathic effect, primary screen, measles RdRp inhibitor project, single point, MLSMR library, absorbance | Measles virus-infected cells, CPE protection | protection (pct of control), % at 4 µM | 140,000 tested, 1.5% active; in the data active means protection mostly above about 24%, no sharp cut-off; inactive means mostly below about 26%
# Insulin prom inh = inhibitors of insulin promoter-driven GFP, primary screen, imaging, TRM-6 cells (human fetal islet line), eGFP reporter, cell count; inhibition, % at 2 µM; AID 1273, 2008; reporter expression induced with tamoxifen; 130,000 tested, 0.9% active;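 active means inhibition above the mean plus 3 SD, with well images judged a real hit on visual review, cut at about 60% in these data, passing the limit was not always enough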
# ROMK primary = ROMK potassium channel modulators, primary screen, cell-based, thallium flux, MLSMR library | B-score at 10 µM | ATP-sensitive inward rectifier potassium channel 1 (Homo sapiens), P48048 | Tet-inducible ROMK, thallium flux fluorescence; actives lie on both sides | AID 1918, 2009 | 130,000 tested, 2% active;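 active means signal ratio slope over the read window, or its plate-corrected B-score, at least 3 SD from the plate mean, either direction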;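 further: B-score of the F/F0 ratio slope over 7 to 12 s after thallium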
# Target sequence (P48048 whole entry, looked up): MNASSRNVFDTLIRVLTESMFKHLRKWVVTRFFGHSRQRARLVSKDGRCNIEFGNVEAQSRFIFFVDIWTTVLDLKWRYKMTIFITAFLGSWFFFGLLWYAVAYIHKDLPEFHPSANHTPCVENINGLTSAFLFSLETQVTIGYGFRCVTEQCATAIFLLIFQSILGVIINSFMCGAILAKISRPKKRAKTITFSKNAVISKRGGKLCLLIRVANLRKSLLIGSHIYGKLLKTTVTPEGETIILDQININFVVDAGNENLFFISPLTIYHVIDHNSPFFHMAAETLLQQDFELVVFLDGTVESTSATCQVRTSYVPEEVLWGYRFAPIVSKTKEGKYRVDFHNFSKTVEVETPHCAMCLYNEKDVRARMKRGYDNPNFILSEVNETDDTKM
# SDO1 yeast rescue = growth rescue of sdo1-depleted yeast, primary screen, S. cerevisiae, bone marrow failure model | S. cerevisiae sdo1-depleted JHY4D growth rescue, OD600 30 h; active compounds read high; pdr5 snq2 efflux-pump mutant strain | z-score at 10 µM | 140,000 tested, 0.21% active;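 active means z-score above 3 at both the 24 hr and the 30 hr optical density reads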;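 further: z-score against mean and SD of all compound wells on the same plate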
# ROMK hit retest = ROMK channel modulator hit retest, confirmation, cell-based, thallium flux, duplicate, resupplied hits; normalized thallium flux (F/F0 slope) at 10 µM; fluorescence ratio; active compounds read low; AID 1917, 2009; shares compounds with ROMK primary; 3,000 tested, 54% active;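 active means Flux at 10 µM at least 3 SD below or above vehicle control mean in one or both replicates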
# The depositor's hits bear a star; ? = inconclusive; · = no result given. Rows were chosen to be rich in hits. Some 3% of all compounds tested hit in one or more screens of this group.
SMILES,Measles CPE,Insulin prom inh,ROMK primary,SDO1 yeast rescue,ROMK hit retest
CCc1sc(C(=O)Nc2ccccc2N2CCOCC2)cc1C,·,25.0,-2.64*,·,0.064*
Cc1ccc(N=c2oc3cc(O)ccc3cc2C(N)=O)cc1,5.0,·,·,-1.77,·
Cc1cccc(C)c1-n1c(C)cc(/C=N/NC(N)=S)c1C,2.2,2.7,2.82*,-2.18,0.0814
O=C1NC(c2ccc3c(c2)OCO3)Nc2ccccc21 (configuration not stated),13.3,7.1,2.23*,0.05,0.0853
Cc1nc2ccc(NC(=O)c3ccc(S(=O)(=O)N4CCOCC4)cc3)cc2s1,5.0,6.7,3.19*,-0.42,0.0774
CN1CCN(Cc2c(O)ccc3occ(C(=O)c4ccccc4)c23)CC1,2.0,·,·,-1.3,·
O=C(Cc1cccc2ccccc12)N/N=C/c1ccncc1,·,·,-6.59*,·,0.0798
Cc1cc(/C=N/NC(N)=S)c(C)n1-c1cccc(Cl)c1,·,·,2.21,·,·
N#C/C(=C\c1ccc(N2CCOCC2)o1)C(=O)NCC1CCCO1 (configuration not stated),·,·,-4.2*,·,0.0377*
Cc1cccc(/C=C2\CCC(=C3SCCCS3)C2=O)c1,19.4,·,0.394,-0.68,·
O=S(=O)(/N=C(/Nc1cccc2ccccc12)c1ccccc1)c1cccs1,11.2,10.0,·,-1.09,0.0604*
S=C(NCCC(c1ccccc1)c1ccccc1)Nc1ccccc1Cl,8.5,-157.7,·,-0.35,·
CC1=C(C#N)c2nc(N)c(C#N)c(C)c2/C1=C\c1ccc(C)cc1,-2.1,-45.7,·,-1.86,0.0426*
O=C(C[n+]1cc(-c2ccccc2)n2c1CCC2)c1cccs1,·,41.7,-0.816,·,·
Brc1ccc(-c2ccc(/C=N/Nc3nc4ccccc4[nH]3)o2)cc1,9.4,32.3,·,-1.75,·
COc1cc(-n2c(C)nc3cc(C(=O)O)ccc32)cc(OC)c1OC,·,-58.8,0.803,·,·
Cc1ccc(NCc2ccc(O)c3ncccc23)cc1,·,28.6,·,·,·
CCn1ncc(/C=N/NC(=O)c2cc(Cl)ccc2OC)c1C,14.6,14.3,-0.0166,0.24,·
S=c1[nH]nc(-c2ccncc2)n1CC1CCCO1 (configuration not stated),3.4,11.5,·,0.63,·
Cc1nc(NC(=O)c2cccnc2)ccc1Br,3.3,-9.3,·,0.13,0.0793
CC(C)N(C(=O)CSc1nnc(Cn2nnc3ccccc32)n1C)C(C)C,6.7,35.7,·,0.96,·
CCC1CCCCN1C(=O)COc1c(Br)cc(Br)c2cccnc12 (configuration not stated),·,·,-4.06*,·,0.0595*
CCN(CC)S(=O)(=O)c1c(OC)cc(C)c(Cl)c1C,·,·,0.185,·,·
O=C(COC(=O)c1ccc(NS(=O)(=O)c2cccs2)cc1O)NCc1ccccc1,·,-28.6,3.57*,·,0.0839
NNC(=O)C(=O)Nc1ccc(Cl)c(Cl)c1,·,·,-12.4*,·,0.0757
SMILES,Measles CPE,Insulin prom inh,ROMK primary,SDO1 yeast rescue,ROMK hit retest
O=C(C1CCCN(S(=O)(=O)c2cccc3nonc23)C1)N1CCN(c2ccccc2)CC1 (configuration not stated),15.9,0.0,-1.8,0.58,·
O=C(COC(=O)/C=C/c1ccc(S(=O)(=O)N2CCOCC2)cc1)NCc1ccc(F)cc1,·,·,5.03*,·,0.0902
Cn1c(=O)c2c(ncn2Cc2ccc(Cl)c(Cl)c2)n(C)c1=O,2.5,54.3,-2.12*,-0.64,?
CN(Cc1ccccc1NS(=O)(=O)c1ccc2ccccc2c1)C1CCCCC1,·,-73.3,-2.93*,·,?
Cc1cc(/C=N/NC(N)=S)c(C)n1-c1ccc(Br)cc1,·,·,0.489,·,·
Cc1cc(C)cc(OCCNC(=O)C(C)N2C(=O)c3ccccc3C2=O)c1 (configuration not stated),·,23.5,2.42*,·,0.0827
Cn1cccc1CC(=O)N/N=C/c1cccc2ccccc12,3.5,9.1,·,0.07,·
O=C(Nc1ccnc(-c2cccnc2)n1)c1ccc(Cl)c(Cl)c1,6.1,27.3,1.84,-1.94,·
